Laboratory results from PubChem BioAssay (NCATS).
Several values for one entry are separate records, joined by “and”; a condition that tells them apart may be missing. Equal values may be shown once. Inconclusive results are not listed. Unmarked numbers belong to inactive results. Activity calls are given as the source filed them. Calls follow the shape of the dose curve; as a rule, active = well fitted inhibition curve with a large enough effect; inconclusive = small, poorly fitted or top-dose-only effect; inactive = no such curve, though single readings can be large or run the other way.

Assay: Primary qHTS for inhibitors of nuclear receptor binding SET domain protein 2 (NSD2) in an RCH-ACV wild type WT cells (2C) (AID 1645877); also: nearly all actives have a fitted effect of over 70% in size
Conditions: RCH-ACV (leukaemia line) NSD2 WT (2C) viability, CellTiter-Glo, 72 h; series mostly up to 44.9 µM; activity change, negative = cell killing: at the top concentration
% is scaled to controls: 0 for no effect and ±100 for the full control effect; potency is read from the fitted curve at half-maximal effect.

Compound	Potency	activity change, negative = cell killing	outcome
CC1(C)CC[C@]23CO[C@@]4(CCC5[C@@]6(C)CC[C@H](O[C@@H]7OC[C@H](O[C@@H]8O[C@H](CO)[C@@H](O)[C@H](O)[C@H]8O)[C@H](O)[C@H]7O[C@@H]7O[C@H](CO)[C@@H](O[C@@H]8O[C@H](CO)[C@@H](O)[C@H](O)[C@H]8O)[C@H](O)[C@H]7O)[C@@](C)(CO)C6CC[C@@]5(C)[C@]4(C)C[C@H]2OC2OCC(O)C(O)C2O)C3C1 (stereo not given in full)	1.09 µM (active)	–	–
CN[C@H](CC(C)C)C(=O)N[C@H]1C(=O)N[C@@H](CC(N)=O)C(=O)N[C@H]2C(=O)N[C@H]3C(=O)N[C@H](C(=O)N[C@H](C(=O)O)c4cc(O)cc(O)c4-c4cc3ccc4O)[C@H](O[C@H]3C[C@](C)(N)[C@@H](O)[C@H](C)O3)c3ccc(c(Cl)c3)Oc3cc2cc(c3O[C@@H]2O[C@H](CO)[C@@H](O)[C@H](O)[C@H]2O[C@H]2C[C@](C)(NCc3ccc(-c4ccc(Cl)cc4)cc3)[C@@H](O)[C@H](C)O2)Oc2ccc(cc2Cl)[C@H]1O	–	-3.97% [at 17.3 µM]	–
CC1OC(OCC2OC(OC3CCC4(C)C(CCC5(C)C4CC=C4C6CC(C)(C)CCC6(C(=O)OC6OC(CO)C(O)C(O)C6O)CCC45C)C3(C)CO)C(O)C(O)C2O)C(O)C(O)C1O (stereo not given)	–	-0.623% [at 9.23 µM]	–
C=CC(=O)N1CCN(C(=O)CNc2cc(I)c(Cl)cc2O)CC1	5.15 µM (active)	–	–
CC(=O)O[C@@H]1[C@@H](O)[C@H](C)O[C@@H](O[C@H]2[C@@H]3C=CO[C@@H](O[C@@H]4O[C@H](CO)[C@@H](O)[C@H](O)[C@H]4O)[C@@H]3[C@@]3(CO)O[C@@H]23)[C@@H]1OC(=O)/C=C/c1ccccc1	–	–	inactive [at 17.3 µM]
COc1c2c(c(C)c3c1C(=O)OC3)O[C@@]1(C)CCC3(C(C)(C)O)OC(=O)CC[C@]3(C)[C@H]1C2 (stereo not given in full)	–	-25.2% [at 17.3 µM]	–
COC(=O)c1cc(OC)cc(OC)c1C(=O)c1c(OC)cc2c(c1O)C1CCCC(C)(O2)O1 (stereo not given)	–	–	inactive [at 17.3 µM]
CO[C@H]1/C=C/C=C/C=C/C[C@H](OC(=O)[C@@H](C)NC(=O)C2CCCCC2)[C@H](C)[C@@H](O)/C(C)=C/CCc2cc(O)cc(c2)NC(=O)C1	0.242 µM (active)	–	–
CC(C)[C@H]1CC[C@@]2(O)COC(=O)[C@H]2[C@@H]1/C=C(\CO)C(=O)O	–	-1.43%	–
Nc1ncnc2c1ncn2CCNCCCCCO	–	-0.461%	–
CC1(C)CCCC2(C)C=C(C(=O)O)C(O)CC12 (stereo not given)	–	-8.06%	–
O=C(c1ccc(/C=C/c2n[nH]c3ccccc23)cc1)N1CCNCC1	515 nM (active) and 1.86 µM (active)	–	–
CC(=O)C12OC(C)(C)OC1CC1C3CCC4=CC(=O)C=CC4(C)C3(F)C(O)CC12C (stereo not given)	0.0065 µM (active)	–	–
CC(=O)OC1C(O)C2C(C)C3=CC(=O)OC3(O)CC2C2(C)CCCC(C)(CO)C12 (stereo not given)	–	-0.972% [at 17.3 µM]	–
C[C@@H]1O[C@@H](O[C@H]2[C@H](O[C@H]3[C@H](O[C@H]4CC[C@@]5(C)C(CC[C@]6(C)C5CC=C5[C@@H]7CC(C)(C)C[C@@H](O)[C@]7(C)CC[C@]56C)[C@@]4(C)CO)O[C@H](C(=O)O)[C@@H](O)[C@@H]3O)OC[C@H](O)[C@@H]2O)[C@H](O)[C@H](O)[C@H]1O (stereo not given in full)	–	-3.15% [at 9.23 µM]	–
